Screening results deposited in PubChem BioAssay by National Center for Advancing Translational Sciences (NCATS).
Shiga toxin inh: Shiga toxin inhibition; Vero cells, Shiga toxin protein synthesis inhibition reporter; inhibition, % at 38.7 µM; 290,000 compounds, 9.2% hits; in the data active = inhibition mostly above about 28%, no sharp cut-off; inactive = mostly below about 43%
Pf growth 96h: P. falciparum growth inhibition at 96 hours; Potency, µM (highest dose often 28.7 µM), usual class: inhibitors; 320,000 compounds, 6.9% hits; P. falciparum luciferase reporter growth, 96 h
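Readout is luminescence from an integrated firefly luciferase in P. falciparum. Red cells, 2% hematocrit and 0.05% parasitemia final, were cultured with compound through two parasite generations (96 hours) at 37 C, 5% CO2.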
Pf growth 48h: inhibits P. falciparum growth in the first generation, 48 h. AID 504832. Potency, µM (top dose mostly 28.7 µM), hits mostly inhibitors. 310,000 compounds, 5.9% hits. P. falciparum luciferase growth in erythrocytes, 48 h
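Cell-based growth assay: transgenic P. falciparum expressing firefly luciferase, cultured in red cells within RPMI 1640 containing 0.5% w/v Albumax, 24 mM bicarbonate and gentamycin. A drop in luciferase activity indicates inhibition.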
Cycloheximide cs: affects cycloheximide protein synthesis inhibition readout, counter-screen; cell reporter, cycloheximide protein synthesis inhibition counterscreen; max response, %; 300,000 compounds, 12% hits; AID 2314; in the data active = max response mostly above about 13%, no sharp cut-off; inactive = mostly below about 14%; also: read at 38.3 µM for the half of the compounds with a filed dose
HCV inhibitor: HCV inhibition. Huh7.5.1 HCVcc-Cre infection, luciferase reporter, 44 h. Potency, µM (titrated, usually from 41.8 µM), most hits filed as inhibitors. 340,000 compounds, 3.4% hits. AID 651820
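Reporter virus HCVcc-Cre (~0.5 moi) infects cells exposed to compound; seeding density 1,000 cells/well with 4 h settling beforehand. Luminescence, 15 sec read, taken 44 h post-infection following a 15 min RT substrate incubation.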
HCMV inh: inhibitors of human cytomegalovirus | 410,000 compounds, 4.5% hits | HFF cells, HCMV-luciferase reporter, 72 h; stronger effect = lower value | AID 1259415 | activity change, negative = inhibition, % at 57.5 µM; in the data active = activity change below about -60%; inconclusive = no clear call, values can overlap the other calls; inactive = above about -39%
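Steps: HFFs plated, 16 h 37C; compounds added; HCMV-luciferase added to MOI 1 PFU/cell; 72 h 37C; OneGlo reagent, 5 min room temperature; luminescence read, normalized to controls.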
Numbers stand for hits; i = inactive; ? = inconclusive; nt = no result given; ! = not active in a repeat; [ ] = remark or other dose. Most compounds without a hit are left out; they make up all but 21% or so of the library. Unless noted, calls follow the shape of the dose curve; as a rule, active = well fitted inhibition curve with a large enough effect; inconclusive = small, poorly fitted or top-dose-only effect, or another doubt; inactive = no such curve, though single readings can be large or run the other way.

SMILES	Shiga toxin inh	Pf growth 96h	Pf growth 48h	Cycloheximide cs	HCV inhibitor	HCMV inh
CCc1ccc2c(c1)c(=O)c(S(=O)(=O)c1ccc(F)cc1)cn2CC(=O)Nc1ccccc1OC	nt	nt	nt	nt	nt	i
CN(C)CC1CSCCC1(O)c1ccccc1Cl (stereo unspecified)	i	i	?	i	i	i
CCOC(=O)[C@]12Cc3cc(OC)ccc3[C@H]1N(Cc1ccccc1)C(=O)c1cc(F)c(F)cc12	nt	nt	nt	nt	i[8.37 µM]	i
COc1ccc(NC(=O)c2nc(S(C)(=O)=O)ncc2N(Cc2ccc(C)cc2)Cc2ccco2)cc1Cl	nt	nt	nt	nt	nt	i
C=CCNC(=O)C1CC(=O)N(c2ccc(OCc3ccc(F)cc3)cc2)C1 (stereo unspecified)	72.0	11.7µM	i	47.5	i	i
CCN(c1ccccc1)S(=O)(=O)c1ccc(Cl)c(NC(=O)CN2CCCCCC2)c1	i	?	5.86µM	i	14.1µM	?
Cc1cc(N2CCN(C(=O)c3ccco3)CC2)n2nc(-c3cccc(Cl)c3)cc2n1	i	i	9.3µM	i	10µM	-101
CCCN1CCN(C(=O)Cn2nc(C)n3c(cc4c(OC)cccc43)c2=O)CC1	nt	nt	nt	nt	i	i
O=S(=O)(Nc1nc2ccccc2nc1N1CCN(CCO)CC1)c1cc(F)ccc1F	nt	?	i	nt	i	i
Cc1ccc(S(=O)(=O)c2nnn3c2nc(NCc2ccc4c(c2)OCO4)c2sccc23)cc1	nt	nt	nt	nt	nt	i
CC(C)C[C@@H](CSc1ccc(Br)cc1)N1CCN(CC(C)C)CCC1=O	74.8	?	?	17.7	i	i
Cc1cccc(N=Nc2c(O)[nH]c3ccc(Br)cc23)c1	31	i	i	39	i	i
c1csc(C(c2nnnn2C2CCCC2)N2CCCC3(CCCCC3)C2)c1 (stereo unspecified)	i	nt	2.08µM	i	?	i
CCCOc1ccc(CN2C(=O)C(=O)c3cccc(C)c32)cc1	nt	nt	nt	nt	nt	i
COc1cc(OC)c2cc(C(=O)N[C@H](C(=O)N3CCC[C@H]3C(=O)O)C(C)C)n(C)c2c1	i	?	i	i	i	i
CCN1CCN(CC(=O)Nc2nc3ccc(C)cc3s2)CC1	i	i	i	i	?	i
CCCN1CCC(=O)N([C@H](CO)CC(C)C)CC1	i	i	i	i	i	-60.9
CC(C)Oc1cccc(C(=O)C2CCCN(Cc3cnn(C(C)C)c3)C2)c1 (stereo unspecified)	i	i	i	i	?	i
COc1ccc(S(=O)(=O)Nc2ccc(F)c(F)c2)cc1Cl	i	nt	i	i	i	i
COC(=O)C1=C(c2cccc(OCc3ccccc3)c2)C[C@@H]2CC[C@H]1N2C(=O)NCc1ccccc1C(F)(F)F	nt	?	4.1µM	nt	?	?
S=C(NCc1cccs1)Nc1cc(Cl)cc(Cl)c1	i	?	?	i	?	-100
NC(=O)C1CC(=O)N(c2ccc(OCc3ccc(Cl)cc3)cc2)C1 (stereo unspecified)	78.9	i	i	49.6	i	i
CSc1ccccc1NC(=O)COc1ccc(S(=O)(=O)N2CCCC2)cc1	i	?	13.1µM	i	?	i
O=S(=O)(Nc1nnc(C2CC2)s1)c1ccccc1	i	i	i	i	i	i
CC(=O)c1cccc(NC2=NCC(C)S2)c1 (stereo unspecified)	i	13µM	nt	i	i	i
SMILES	Shiga toxin inh	Pf growth 96h	Pf growth 48h	Cycloheximide cs	HCV inhibitor	HCMV inh
CC(C)Oc1cccc(C(=O)C2CCCN(S(C)(=O)=O)C2)c1 (stereo unspecified)	i	3.7µM	i	i	i	i
Cc1c(Cl)cccc1NC(=S)N/N=C/c1ccccc1Cl	i	?	i	i	?	nt
C=CCNC(=O)C1CC(=O)N(c2ccc(OCC(=O)Nc3ccc(C)cc3)cc2)C1 (stereo unspecified)	i	i[5.75 µM]	i	i	i	i
O=C1C2C3C=CC(c4ccccc4)(C2C(=O)N1c1cccc(Cl)c1)C1C(=O)N(c2cccc(Cl)c2)C(=O)C31 (stereo unspecified)	i	i	i	i	10µM	i
O=[N+]([O-])c1ccc(/C=N/Nc2nc(-c3ccccc3)c3cc(Br)ccc3n2)o1	i	i	nt	i	?	?
O=C(c1ccc(F)cc1)N1CCN2C(=O)c3ccccc3C12c1ccc(Cl)cc1 (stereo unspecified)	i	5.2µM	13µM	i	i	-64
CCOC(=O)C1(Nc2nccs2)Sc2ccccc2NC1=O (stereo unspecified)	i	?	nt	i	?	i
Cc1ccc(-n2nnc3c(=O)n(CC(N)=O)cnc32)cc1	i	?	i	i	i	i
COc1c(C)cc(NC(=O)c2ccc3c(c2)NC(=O)CO3)cc1C	i	?	?	i	i	i
CCOC(=O)C(C)n1cnc2c(nnn2-c2ccc(C)cc2)c1=O (stereo unspecified)	i	7.4µM	nt	i	i	?
COc1ccc(NC(=O)Cn2c(=O)oc3cc(Cl)ccc32)c(OC)c1	i	?	i	i	i	i
C[C@@H]1CC[C@H]2[C@@H](C)C(=O)O[C@@H]3OC4(C)CC[C@@H]1C32OO4 (stereo partly specified)	nt	0.0027µM	0.0034µM	nt	nt	nt
Cc1ccc2nc(NC(=O)COc3ccc(F)cc3)sc2c1	nt	nt	nt	nt	nt	i
N#CC1=C(SCC(=O)Nc2ccccc2)NC(=O)CC1c1ccco1 (stereo unspecified)	nt	nt	nt	nt	i	i
CCCCNC(=O)C1c2ccccc2OCC(=O)N1Cc1ccccc1 (stereo unspecified)	nt	nt	nt	nt	nt	i
CC(C)(C)OC(=O)NC(Cc1ccccc1)C(=O)NC1COC2CC(n3cc(F)c(=O)[nH]c3=O)OC12 (stereo unspecified)	i	nt	nt	i	nt	nt
CCCc1cc(=O)[nH]c2nnc(SCC(=O)NC3CCCC3)n12	nt	i	i	nt	i	i
Cc1ccccc1Cc1c(C)nc2nc(SCC(=O)NCCCN3CCCC3)nn2c1C	i	i	?	i	?	i
CCc1cccc(NC(=O)CN(C)S(=O)(=O)c2ccc3c(c2)n(C)c(=O)c(=O)n3C)c1	nt	nt	nt	nt	nt	i
COc1ccc(CCC(=O)NC(C)C)cc1	i	i	?	i	i	-85.5
CC(C)NC(=O)COc1ccc(S(=O)(=O)N2CCCC2)cc1	i	1.47µM	i	i	i	i
CCCNC(=O)Cn1c(=O)/c(=C/c2ccc(-c3cccc([N+](=O)[O-])c3)o2)s/c1=C\C(=O)C(C)(C)C	nt	nt	nt	nt	i	i
O=C(Nc1ccc(Cl)cc1)Nc1nc(-c2sccc2Br)cs1	i	9.3µM	8.3µM	i	i	?
O=C(/C=C/c1ccc(O)c(O)c1)O[C@H](Cc1ccc(O)c(O)c1)C(=O)O	i	i	i	i	nt	nt
Cc1c(Cc2ccccc2)c(=O)oc2cc(OC(C)C(=O)NCC3CCC(C(=O)O)CC3)c(Cl)cc12 (stereo unspecified)	i	10µM	i	i	?	i
SMILES	Shiga toxin inh	Pf growth 96h	Pf growth 48h	Cycloheximide cs	HCV inhibitor	HCMV inh
NC(=O)C1CCN(CC(O)COc2ccc(-c3ccccc3)cc2)CC1 (stereo unspecified)	i	?	?	i	10µM	i
c1ccc(CCn2c(C3CC3)nc3ccccc32)cc1	i	3.3µM	nt	i	i	i
Cc1nc2nc(SCC(=O)N3CCOCC3)nn2c(C)c1Cc1c(F)cccc1Cl	i	i	3.7µM	i	?	i
Cc1nn(-c2ccccc2)nc1C(=O)Nc1cccc(C(=O)NC2CC2)c1	nt	nt	nt	nt	nt	i
COC(=O)c1ccccc1CON1C(=O)C(C)(C)N(OCc2ccccc2C(=O)OC)C(=O)C1(C)C	i	?	?	i	14.1µM	i
O=[N+]([O-])c1ccc(/C=N/Nc2ccc3ccccc3c2)o1	126	i	i	58	i	-72
